From PubChem BioAssay
Marburg entry inh: blocks Marburg virus binding to or entry into cells | Marburg virus pseudotyped entry inhibition, cell reporter | Potency, µM (titrated, usually from 37.8 µM), without a hit: at the highest dose activity change, negative = inhibition, most hits filed as inhibitors | hit rate 1.8% among 300,000; calls by dose curve; tested in HEK293 cells; also: potency is read from the fitted curve at half-maximal effect; % is scaled to controls: 0 for no effect and ±100 for the full control effect
Shiga toxin inh: inhibitors of Shiga toxin in Vero cells; Vero cells, Shiga toxin protein synthesis inhibition reporter; inhibition, % at 38.7 µM; hit rate 9.2% among 290,000; in the data active = inhibition mostly above about 28%, no sharp cut-off; inactive = mostly below about 43%; also: 0% is about no effect
FMDV antiviral: foot and mouth disease virus antiviral activity | FMDV antiviral cell-based qHTS | Potency, µM (series often up to 57.9 µM), for the others: at the highest dose activity change, negative = inhibition, most hits filed as inhibitors | hit rate 1.2% among 410,000; calls by dose curve; tested in HEK293T cells; also: read-out not given here; potency is read from the fitted curve at half-maximal effect; % is scaled to controls: 0 for no effect and ±100 for the full control effect; nearly all actives have a fitted effect of over 45% in size
HCV inh: inhibitors of hepatitis C virus infection | Huh7.5.1 HCVcc-Cre infection, luciferase reporter, 44 h | Potency, µM (series often up to 41.8 µM), for inactives: at the highest dose activity change, negative = inhibition, hits mostly inhibitors | hit rate 3.4% among 340,000 | AID 651820; active = well fitted inhibition curve with a large enough effect; inconclusive = small, poorly fitted or top-dose-only effect, or another doubt; inactive = no such curve, though single readings can be large or run the other way; also: potency is read from the fitted curve at half-maximal effect; % is scaled to controls: 0 for no effect and ±100 for the full control effect
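After 44 h co-culture of compound, cells and HCVcc-Cre (~0.5 moi), substrate is added for 15 min at room temperature and luciferase measured over 15 sec. Cells were seeded at 1,000/well and pre-cultured 4 h.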
Cycloheximide cs: affects cycloheximide protein synthesis inhibition readout, counter-screen. cell reporter, cycloheximide protein synthesis inhibition counterscreen. max response, %. hit rate 12% among 300,000; in the data active = max response mostly above about 13%, no sharp cut-off; inactive = mostly below about 14%; also: read at 38.3 µM for the half of the compounds with a filed dose; 0% is about no effect
LASV entry inh: inhibitors of Lassa virus binding or cell entry; Lassa virus pseudotype entry inhibition, cell reporter; hit rate 1.2% among 300,000; AID 540256; Potency, µM (highest dose often 37.9 µM), for the others: at the highest dose activity change, negative = inhibition, usual class: inhibitors; calls by dose curve; tested in HEK293 cells; also: potency is read from the fitted curve at half-maximal effect; % is scaled to controls: 0 for no effect and ±100 for the full control effect; nearly all actives have a fitted effect of over 50% in size
Starred values were filed as active, the others as inactive; ? = inconclusive; . = no result given; ! = not confirmed by another sample; [ ] = another dose, or the depositor's remark. Hits are enriched below; roughly 13% of the tested compounds scored in any of these assays.

SMILES	Marburg entry inh	Shiga toxin inh	FMDV antiviral	HCV inh	Cycloheximide cs	LASV entry inh
CC1(C)C(=O)C=C[C@]2(C)[C@H]3CC[C@@]4(C)[C@H](c5ccoc5)OC(=O)[C@H]5O[C@]54[C@]3(C)[C@H](O)C[C@@H]12	?	45.8	0.0%	1.2%[8.37 µM]	20.7*	?
Cc1ccc(OCc2cc(C(=O)N3CCC(C(O)C(C)C)CC3)no2)cc1C (stereo not given)	.	51.5*	1.4%	-22.0%	24.5*	.
COc1ccc(C(=O)Nc2ccnn2C2CCN(C(=O)c3cccnc3)CC2)cc1	12.8%	60.5*	6.8%	0.0%	30.1*	2.9%
O=C(CSc1ccc(-c2ccncc2)nn1)c1ccc(Cl)cc1	7.4%[46.1 µM]	-10.2	-27.4%	2.9%	-1.4	-3.4%[46.1 µM]
O=C(O)C1=C[C@@H](c2ccc(F)cc2)C[C@@H](OCCCCO)O1	.	-2.9	-10.5%	16.0%	-3.4	.
Cc1ccc(NC(=O)N(Cc2ccco2)C(C)c2ccco2)cc1C (stereo not given)	-2.2%	-13.6	6.9%	-6.0%	10.5*	-27.5%
Cc1cc(OCc2cc(C(=O)N3CCN(CC4CC4)CC3)no2)cc(C)c1Cl	.	25.1	27.3%	-2.3%	14.3	.
Cc1ccc2nc(Cl)c(/C=C/C(=O)c3ccco3)cc2c1	3.7%	80.9*	?	-3.7%	57.3*	?
COc1ccc(C(=O)N2CCN(c3cccc(Cl)c3)CC2)cc1S(=O)(=O)NC1CC1	.	.	50.9%	?	.	.
CC(Oc1ccc(Cl)cc1Cl)c1ccnc2nc(N3CCOCC3)nn12 (stereo not given)	?	-6.5	?	-22.7%	-3.9	-6.0%[46.1 µM]
O=C(c1ccco1)N1N=C(c2ccc(Br)cc2)CC1(O)C(F)(F)F (stereo not given)	10µM*	-2.6	?	?	-1.1	?
COc1ccc(N2CC(C(=O)OCC(=O)Nc3cccc(C)c3C)CC2=O)cc1 (stereo not given)	4.7%[46.1 µM]	8.9	9.7%	6.7%	-2.6	-3.3%
O=C(Nc1ccccc1C(=O)O)c1cc(S(=O)(=O)Nc2cccc(F)c2)ccc1Cl	.	-14.1	-14.9%	7.0%	-4.2	.
N/C(=N\OC(=O)c1ccc(Cl)c(Cl)c1)c1ccccn1	?	106.8*	-53.5%	17.1%	19.0*	?
c1ccc(-c2cccc(N3CCC4(CCNCC4)CC3)c2)cc1	.	.	-7.9%	.	.	.
CCN(CC)C(=O)Cn1cc(SCC(=O)Nc2cc(C)on2)c2ccccc21	?	-4.2	-16.0%	18.1%	-5.1	.
COc1ccc2[nH]c(C)c(C(=O)CN(C)CC3OCCO3)c2c1	11.0%	-8.4	4.1%	-1.3%	1.3	3.2%
COc1ccccc1NS(=O)(=O)c1cccc(NC(=O)c2[nH]c(C)c(C(C)=O)c2C)c1	.	-4.9	-29.2%	12.6µM*	-2.1	.
c1ccc(-c2cnc(-c3ccccc3)nn2)cc1	.	.	1.4%	10.8%	.	.
COc1ccc(-n2ncc(N(C)n3cccc3)c(Cl)c2=O)cc1	?	87.0*	22.4%	12.8%	28.2*	?
CNC(=O)c1c(NC(=O)C(C)C)sc2c1CCC2	-6.2%[46.1 µM]	-1.9	0.7%	?	-4.8	1.5%
COC(=O)c1ccc(COc2ccc(-c3nnn(CC(N)=O)n3)cc2)cc1	-2.8%[46.1 µM]	-3.7	23.1%	8.4%	2.9	-16.4%[46.1 µM]
CCN(CC)c1ccc(/C=N/N(c2ccccc2)c2ccccc2)c(O)c1	?	-5.0	?	-3.1%	-1.3	?
CCCCOc1ccc(C(=O)NCCC(=O)NCCCC(=O)OCC)cc1	21.9%	10.2	4.5%	25.7%	2.0	-19.9%
O=C(CCc1nnc(CCCCc2ccccc2)o1)N1CCC(N2CCCC2)CC1	.	12.1	7.1%	-1.8%	-6.9	.
SMILES	Marburg entry inh	Shiga toxin inh	FMDV antiviral	HCV inh	Cycloheximide cs	LASV entry inh
CCN(CC)S(=O)(=O)c1ccc(C)c(NC(=O)CNCc2ccccc2OC)c1	4.47µM*	31.4	?	?	0.5	?
c1ccc(-c2nc(-c3nccc4ccccc34)oc2-c2ccccc2)cc1	.	74.2*	19.3%	?	46.1*	.
CCN(C(=O)c1cc2ccccc2oc1=O)c1ccccc1	13.9%	42.1	39.0%	2.1%	24.3*	?
CC(=O)Nc1ccc(C(=O)CSc2nnnn2C)cc1	16.8%[46.1 µM]	-3.3	2.7%	12.7%	-0.8	19.4%
CC(OC(=O)CCN=C1NS(=O)(=O)c2ccccc21)C(=O)NC1CCCCC1C (stereo not given)	5.1%	.	-8.0%	12.2%	.	-11.1%
COc1ccccc1-c1cc(Nc2ccc(F)cc2)ncn1	.	.	18.7%	.	.	.
Cc1ccc(C(=O)CC(=O)c2cc(Cl)ccc2O)cc1	?	121.4*	73.6%	12.6µM*	34.7*	-72.5%
COCc1c(C#N)c(NCc2cc(OC)c(OC)c(OC)c2)nc(C)c1[N+](=O)[O-]	?	27.7	14.1µM*	11.2µM*	-3.0	?
Nc1sc(-c2ccccc2)cc1C(=O)O	0.0%	55.2*	.	.	28.5*	.
Cc1csc(NC(=O)c2ccc(COc3ccccc3)o2)n1	?	89.6*	-10.1%	-22.3%	48.8*	-11.0%
Cc1cc(Oc2ccccc2)nc(N)n1	14.6%	13.9	14.6%	0.5%	-1.3	-18.5%
Cc1cccc(-n2ncc3c(NCCCO)ncnc32)c1	.	42.0	24.7%	-9.7%	38.1*	.
O=C(NCc1cccnc1)C(=O)Nc1ccc2c(c1)OCO2	-24.6%[46.1 µM]	28.0	45.3%	31.2%	18.1*	?
CCN(CC)CCNC(=O)c1nn(C)c2c1CS(=O)(=O)c1ccccc1-2	.	.	-6.9%	.	.	3.9%[46.1 µM]
CCC(C)N(C(=O)CCC(=O)Nc1cc(C)on1)C(C(=O)NC(C)(C)C)c1ccccc1Cl (stereo not given)	-7.6%[46.1 µM]	-9.2	-5.6%	-11.7%	-1.8	2.6%
Cc1n[nH]c(=O)nc1NCc1ccc(Cl)cc1	-3.7%[46.1 µM]	-19.4	8.6%	4.2%	-2.8	-2.4%
Cc1ccc(S(=O)(=O)NCC(c2ccc3c(c2)OCO3)N2CCOCC2)cc1 (stereo not given)	-4.1%	.	27.9%	0.5%	.	-3.1%
O=C1c2ccccc2C(=O)N1CC(O)COc1ccc(Br)cc1 (stereo not given)	20.2%[46.1 µM]	89.8	0.6%	24.5%	12.7*	4.9%[46.1 µM]
Fc1ccc(CN2CCN3CCCC3C2C2CCCCC2)cc1F (stereo not given)	?	-15.3	?	-27.4%	-5.1	12.6µM*
Cc1noc(-c2ccc(-c3noc(-c4cccc(F)c4)n3)cc2)n1	.	.	-11.5%	.	.	-5.1%[46.1 µM]
Cc1ccc(NC(=O)N2CCC(NC(=O)C(C)(C)C)CC2)cc1	-12.2%	10.5	-17.0%	11.7%	16.7*	6.7%
O=C(Nc1ccc(S(=O)(=O)Nc2ccccn2)cc1)c1ccc(Cl)cc1Cl	-15.0%	-0.7	39.0%	-7.3%	-6.6	?
Brc1ccc(CSc2ccc3nnc(-c4cccnc4)n3n2)cc1	?	-8.4	31.6µM*	?	-1.9	?
Fc1ccc(-c2nnc3ccccn23)cc1	7.9%	29.6	-6.2%	13.4%	7.4	5.6%
CCN(CC)CCCNc1ncnc2c1cnn2-c1ccc(C)c(C)c1	.	.	-2.1%	.	.	?
